Experimental data reported in PubChem BioAssay AID683 (University of Pittsburgh Molecular Library Screening Center, 2007).
The other results are listed elsewhere or left out. The source made the active and inactive calls. No stated cut-off is given here; in the data, active means EC50 below about 50 µM; inactive means the rest.

Assay: H2O2 producers via compound redox cycling – biochemical, 1.0 mM DTT, Cdc25B catalytic domain, artefact control, dose response (AID 683)
Conditions: cell-free redox cycling H2O2 generation

Row | SMILES | EC50
1 | c1ccc(CSc2nnc(-c3ccco3)c(-c3ccco3)n2)cc1 | > 50 µM (inactive)
2 | COc1cccc2c(C)c(C(=O)O)[nH]c12 | > 50 µM (inactive)
